Measurements published in PubChem BioAssay (NCATS).
Results filed as inconclusive are left out. The source made the active and inactive calls. Calls follow the shape of the dose curve; as a rule, active = well fitted curve in the direction sought with a large enough effect; inconclusive = small, poorly fitted or top-dose-only effect, or another doubt; inactive = no such curve, though single readings can be large; an effect the other way counts as inactive or inconclusive.

Experiments:
[1] = qHTS of pediatric cancer cell lines to identify multiple opportunities for drug repurposing: Primary screen for DAOY cells (AID 1347090); also: nearly all actives have a fitted effect of over 55% in size; also: potency is read from the fitted curve at half-maximal effect
Method in brief: (§1)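 Eight- or eleven-point concentration series, 48 h treatment at 37 degrees C in growth media; readout CellTiter-Glo luminescence. Potency and efficacy were taken from the concentration-response curves.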

[2] = qHTS of pediatric cancer cell lines to identify multiple opportunities for drug repurposing: Primary screen for SJ-GBM2 cells (AID 1347091); also: potency is read from the fitted curve at half-maximal effect
Method in brief: as §1

[3] = qHTS of pediatric cancer cell lines to identify multiple opportunities for drug repurposing: Primary screen for A673 cells (AID 1347092); also: nearly all actives have a fitted effect of over 45% in size; also: potency is read from the fitted curve at half-maximal effect
Method in brief: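 Cell viability of A673 measured by CellTiter-Glo ATP luminescence after 48 hours compound exposure. Dilution series spanned 0.78 nM to 46 µM (MIPE, 11-point) or 0.59 nM to 46 µM (NPC, 8-point); bortezomib 2.3 uM positive control.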

[4] = qHTS of pediatric cancer cell lines to identify multiple opportunities for drug repurposing: Primary screen for SK-N-MC cells (AID 1347093); also: potency is read from the fitted curve at half-maximal effect
Method in brief: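 Metabolically active cells were quantified by ATP-dependent luminescence (CellTiter-Glo, 15 min at room temperature) following 48 h treatment. Cells had been plated at 500-1,000 per well and settled for 5 h beforehand.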

[5] = qHTS of pediatric cancer cell lines to identify multiple opportunities for drug repurposing: Primary screen for BT-37 cells (AID 1347094); also: potency is read from the fitted curve at half-maximal effect
Method in brief: (§2)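 Cells seeded at 500-1,000 cells/well in growth media, rested 5 hours at 37 degrees C, 5% CO2, then dosed; MIPE compounds at 11-point (from 0.78 nM) and NPC at 8-point (from 0.59 nM) final concentrations. Viability by CellTiter-Glo luminescence after 48 hours.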

[6] = qHTS of pediatric cancer cell lines to identify multiple opportunities for drug repurposing: Primary screen for U-2 OS cells (AID 1347096); also: nearly all actives have a fitted effect of over 50% in size
Method in brief: (§3)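 Cells (500-1,000/well) in growth media were settled 5 h at 37 degrees C, then given compounds for 48 h. Viability was read as CellTiter-Glo luminescence. Primary runs used MIPE at 11 points (0.78 nM-46 µM) and NPC at 8 points (0.59 nM-46 µM); follow-ups used 11 points.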

[7] = qHTS of pediatric cancer cell lines to identify multiple opportunities for drug repurposing: Primary screen for Saos-2 cells (AID 1347097); also: nearly all actives have a fitted effect of over 40% in size; also: potency is read from the fitted curve at half-maximal effect
Method in brief: as §2

[8] = qHTS of pediatric cancer cell lines to identify multiple opportunities for drug repurposing: Primary screen for SK-N-SH cells (AID 1347098); also: nearly all actives have a fitted effect of over 65% in size; also: potency is read from the fitted curve at half-maximal effect
Method in brief: (§4)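 Cells (500-1,000/well) rested 5 h, then received compounds for 48 h; metabolically active cells were measured by CellTiter-Glo luminescence. Final concentrations spanned up to 46 µM (MIPE, 11-point) or 0.59 nM-46 µM (NPC, 8-point) in primary screens, 11-point in follow-ups.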

[9] = qHTS of pediatric cancer cell lines to identify multiple opportunities for drug repurposing: Primary screen for NB1643 cells (AID 1347099); also: nearly all actives have a fitted effect of over 50% in size; also: potency is read from the fitted curve at half-maximal effect
Method in brief: as §2

[10] = qHTS of pediatric cancer cell lines to identify multiple opportunities for drug repurposing: Primary screen for LAN-5 cells (AID 1347100); also: potency is read from the fitted curve at half-maximal effect
Method in brief: as §3

[11] = qHTS of pediatric cancer cell lines to identify multiple opportunities for drug repurposing: Primary screen for BT-12 cells (AID 1347101); also: nearly all actives have a fitted effect of over 25% in size; also: potency is read from the fitted curve at half-maximal effect
Method in brief: as §4

[12] = qHTS of pediatric cancer cell lines to identify multiple opportunities for drug repurposing: Primary screen for Rh18 cells (AID 1347102); also: nearly all actives have a fitted effect of over 65% in size
Method in brief: as §3

[13] = qHTS of pediatric cancer cell lines to identify multiple opportunities for drug repurposing: Primary screen for OHS-50 cells (AID 1347103); also: nearly all actives have a fitted effect of over 40% in size; also: potency is read from the fitted curve at half-maximal effect
Method in brief: as §4

[14] = qHTS of pediatric cancer cell lines to identify multiple opportunities for drug repurposing: Primary screen for RD cells (AID 1347104); also: nearly all actives have a fitted effect of over 55% in size; also: potency is read from the fitted curve at half-maximal effect
Method in brief: as §2

[15] = qHTS of pediatric cancer cell lines to identify multiple opportunities for drug repurposing: Primary screen for MG 63 (6-TG R) cells (AID 1347105); also: nearly all actives have a fitted effect of over 50% in size; also: potency is read from the fitted curve at half-maximal effect
Method in brief: as §2

[16] = qHTS of pediatric cancer cell lines to identify multiple opportunities for drug repurposing: Primary screen for control Hh wild type fibroblast cells (AID 1347106);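 also: series mostly up to about 46 µM; a drop in luminescence marks cytotoxicity and a rise apparent proliferation; nearly all actives have a fitted effect of over 55% in size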
Method in brief: as §3

[17] = qHTS of pediatric cancer cell lines to identify multiple opportunities for drug repurposing: Primary screen for Rh30 cells (AID 1347107); also: series mostly up to about 46 µM; nearly all actives have a fitted effect of over 75% in size
Method in brief: as §3

[18] = qHTS of pediatric cancer cell lines to identify multiple opportunities for drug repurposing: Primary screen for Rh41 cells (AID 1347108); also: nearly all actives have a fitted effect of over 70% in size; also: potency is read from the fitted curve at half-maximal effect
Method in brief: as §2

[19] = qHTS of pediatric cancer cell lines to identify multiple opportunities for drug repurposing: Primary screen for NB-EBc1 cells (AID 1347095); also: potency is read from the fitted curve at half-maximal effect
Method in brief: as §2

[20] = qHTS of pediatric cancer cell lines to identify multiple opportunities for drug repurposing: Confirmatory screen for A673 cells (AID 1347110);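 also: cells exposed to compound for 48 h before the viability read; nearly all actives have a fitted effect of over 65% in size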; also: potency is read from the fitted curve at half-maximal effect
Method in brief: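 Viability was read as ATP luminescence (CellTiter-Glo) after 48 h of compound exposure at 37 C in A673 cells seeded at 500-1,000/well. Titrations reached 46 uM final, with 11 points in the confirmatory screen. Concentration-response curves were fitted directly.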

Measured: Potency

O=C(O)c1ccccc1S
inactive: [1] | [2] | [3] | [4] | [5] | [6] | [7] | [8] | [9] | [10] | [11] | [12] | [13] | [14] | [15] | [16] | [17] | [18]

Oc1cccc2[nH]ccc12
inactive: [1] | [2] | [3] | [4] | [5] | [19] | [6] | [9] | [10] | [11] | [12] | [13] | [14] | [15] | [16] | [17]

CN(C)CCCOC1(Cc2ccccc2)CCCCCC1
inactive: [1] | [2] | [3] | [4] | [5] | [19] | [6] | [8] | [9] | [10] | [11] | [12] | [14] | [15] | [17] | [18]

CCCC(=O)O[C@]1(C(=O)COC(=O)CC)CC[C@H]2[C@@H]3CCC4=CC(=O)CC[C@]4(C)[C@H]3[C@@H](O)C[C@@]21C
inactive: [1] | [2] | [3] | [4] | [5] | [19] | [6] | [8] | [9] | [11] | [12] | [13] | [14] | [15] | [18] | [20]

CC[C@@]1(O)C(=O)OCc2c1cc1n(c2=O)Cc2c-1nc1ccccc1c2/C=N/OC(C)(C)C
inactive: [16]
active: [1] 106 nM | [2] 26.6 nM | [3] 33.5 nM | [4] 21.1 nM | [5] 30.9 nM | [19] 21.1 nM | [7] 59.6 nM | [8] 194 nM | [9] 53.1 nM | [10] 21.1 nM | [11] 246 nM | [13] 34.7 nM | [14] 668 nM | [15] 26.6 nM | [18] 944 nM | [20] 11.7 nM

NC(=O)COCCN1CCN(C(c2ccccc2)c2ccc(Cl)cc2)CC1 (stereo unspecified)
inactive: [1] | [2] | [3] | [4] | [5] | [6] | [7] | [9] | [10] | [11] | [12] | [13] | [14] | [15] | [17] | [18]

CCCCCC[C@@H](CCC)C(=O)O
inactive: [1] | [2] | [3] | [4] | [5] | [6] | [7] | [8] | [9] | [10] | [11] | [13] | [14] | [15] | [16] | [17] | [18]
